Measurements: PubChem BioAssay (NCATS)
Records with an inconclusive call do not appear. Active and inactive are the calls of the source. Unless noted, calls come from the whole dose curve; as a rule, active = well fitted curve in the direction sought with a large enough effect; inconclusive = small, poorly fitted or top-dose-only effect, or another doubt; inactive = no such curve, though single readings can be large; an effect the other way counts as inactive or inconclusive.

What was measured:
[1] = AP1 Signaling Pathway (AID 357; active = well fitted curve in either direction with a large enough effect, not every such curve was filed as active;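 note: ME-180 reporter cells stimulated with EGF at its EC50 level; % is set by controls: 0 for no effect and ±100 for the full control effect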); conditions: ME-180 AP-1-bla reporter, EGF-induced, beta-lactamase ratio, 5 h; at 17.2 µM (top of the series) unless noted
Method in brief: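 AP-1-bla ME-180 cells, Opti-MEM + 0.5% dialyzed FBS, plated overnight 37 °C. Cpd titration + EC50 EGF, 5 h 37 °C. CCF4 2.5 h RT; ex 405, em 460/530 ratio → %activity, AC50.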

[2] = molecular target: Cytochrome P450 1A2 (Homo sapiens) (UniProt P05177); test: p450-cyp1a2 (AID 410; calls by dose curve; note: potency is the fitted concentration of half-maximal effect;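 for activity change, negative = inhibition: -100% = full effect of reference inhibitor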)
Chain of Cytochrome P450 1A2 (Homo sapiens) (P05177 whole entry, looked up): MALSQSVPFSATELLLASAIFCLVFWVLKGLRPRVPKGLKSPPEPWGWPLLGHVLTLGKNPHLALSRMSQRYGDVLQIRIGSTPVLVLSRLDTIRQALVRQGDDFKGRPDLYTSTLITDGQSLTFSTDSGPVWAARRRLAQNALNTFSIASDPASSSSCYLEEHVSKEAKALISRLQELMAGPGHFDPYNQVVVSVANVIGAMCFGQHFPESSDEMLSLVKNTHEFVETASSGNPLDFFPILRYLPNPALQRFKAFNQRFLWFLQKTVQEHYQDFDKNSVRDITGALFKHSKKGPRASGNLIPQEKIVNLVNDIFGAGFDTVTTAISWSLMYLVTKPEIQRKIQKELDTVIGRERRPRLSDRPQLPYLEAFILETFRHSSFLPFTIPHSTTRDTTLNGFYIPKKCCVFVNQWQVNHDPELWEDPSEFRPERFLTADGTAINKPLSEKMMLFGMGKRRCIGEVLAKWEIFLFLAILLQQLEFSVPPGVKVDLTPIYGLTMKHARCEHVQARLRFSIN
Method in brief: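 20nM CYP1A2 with 100uM Luciferin-ME (at Km) in 100mM KPO4; compound preincubated 10 min, NADPH regeneration added, 60 min at room temperature. Luciferin quantified by luminescence after detection reagent; normalized to 57 uM furafylline.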

[3] = Stat Signaling Pathway (AID 446; active = well fitted curve in either direction with a large enough effect, not every such curve was filed as active;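 note: ME-180 cervical cancer cells given 40 pM IL-6 alongside compound; SIE-controlled beta-lactamase reporter measured as 460/530 nm FRET emission ratio; % is set by controls: 0 for no effect and ±100 for the full control effect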); conditions: ME-180 SIE beta-lactamase reporter, IL-6 stimulated, 5 h; at 17.2 µM (top of the series) unless noted
Method in brief: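 Reporter line: ME-180 cervical carcinoma, SIE-beta-lactamase. Treatment: compound with 40 pM IL-6, 5 hrs, 37 C, in low-serum OPTI-MEM with 10 mM HEPES pH 7.3. Detection: 460/530 nm fluorescence.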

[4] = molecular target: Glucocorticoid receptor (Homo sapiens) (UniProt P04150); test: GR-GFP Redistribution (AID 450;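 active = compounds whose dose series gives a full or clear partial fitted curve of increased nuclear translocation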; note: potency is the fitted concentration of half-maximal effect)
Chain of Glucocorticoid receptor (Homo sapiens) (P04150 whole entry, looked up, the tested form may be a part): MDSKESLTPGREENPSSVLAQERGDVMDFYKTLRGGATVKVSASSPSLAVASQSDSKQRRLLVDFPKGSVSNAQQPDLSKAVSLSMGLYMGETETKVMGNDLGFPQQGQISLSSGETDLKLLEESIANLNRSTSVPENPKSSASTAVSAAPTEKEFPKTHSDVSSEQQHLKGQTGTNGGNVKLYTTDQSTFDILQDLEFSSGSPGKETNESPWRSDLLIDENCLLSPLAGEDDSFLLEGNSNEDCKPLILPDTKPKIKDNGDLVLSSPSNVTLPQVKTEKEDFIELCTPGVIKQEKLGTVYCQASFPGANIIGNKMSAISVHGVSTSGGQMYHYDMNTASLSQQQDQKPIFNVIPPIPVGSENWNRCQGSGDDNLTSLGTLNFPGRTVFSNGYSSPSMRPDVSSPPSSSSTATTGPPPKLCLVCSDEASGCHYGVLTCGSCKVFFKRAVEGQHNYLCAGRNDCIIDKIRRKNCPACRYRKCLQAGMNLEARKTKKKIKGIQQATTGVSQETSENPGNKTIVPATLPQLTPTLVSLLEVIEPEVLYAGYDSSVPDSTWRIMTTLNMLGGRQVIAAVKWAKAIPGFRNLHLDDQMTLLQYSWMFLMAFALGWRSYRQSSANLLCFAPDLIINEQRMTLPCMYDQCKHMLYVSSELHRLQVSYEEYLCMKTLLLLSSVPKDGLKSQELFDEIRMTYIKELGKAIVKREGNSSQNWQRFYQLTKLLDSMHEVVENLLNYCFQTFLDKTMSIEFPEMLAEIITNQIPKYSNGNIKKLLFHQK

[5] = molecular target: Glucocorticoid receptor (Homo sapiens) (UniProt P04150); test: GR-EFC Redistribution (AID 451; calls by dose curve; note: potency is the fitted concentration of half-maximal effect); conditions: CHO-K1 GR-EFC translocation, beta-gal luminescence, 2 h
Method in brief: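 CHO-K1 cells stably expressing nuclear-localized β-gal enzyme acceptor and GR fused C-terminally to the enzyme donor fragment; ligand-driven nuclear translocation restores β-gal by complementation. Compounds titrated up to 46 uM final, 2 h at 37 °C; luminescence read.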

[6] = molecular target: Mitogen-activated protein kinase 10 (Mus musculus) (UniProt Q61831); test: JNK3 AlphaScreen Assay (AID 530; active = well fitted curve in either direction with a large enough effect, not every such curve was filed as active;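 note: kinase came from lysate of stimulated human HepG2 cells; signal reports phosphorylation of biotinylated GST-cJun 1-79 at Ser73 with 10 µM ATP; % is set by controls: 0 for no effect and ±100 for the full control effect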)
Method in brief: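 Inhibitors reduce antibody binding to phosphorylated biotin-cJun, lowering AlphaScreen luminescence. Lysates from HepG2 cells pre-activated by IL-1beta plus TNF-alpha supplied JNK3; compounds were titrated.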

[7] = molecular target: 3',5'-cyclic-AMP phosphodiesterase 4B (Homo sapiens) (UniProt Q07343); test: qHTS Assay for Inhibitors of PDE-IV (AID 607; active = well fitted activation curve with a large enough effect in the main read-out, with a control signal flat, not every such curve was filed as active; note: % of control where 0% means no effect)
Chain of 3',5'-cyclic-AMP phosphodiesterase 4B (Homo sapiens) (Q07343 whole entry, looked up): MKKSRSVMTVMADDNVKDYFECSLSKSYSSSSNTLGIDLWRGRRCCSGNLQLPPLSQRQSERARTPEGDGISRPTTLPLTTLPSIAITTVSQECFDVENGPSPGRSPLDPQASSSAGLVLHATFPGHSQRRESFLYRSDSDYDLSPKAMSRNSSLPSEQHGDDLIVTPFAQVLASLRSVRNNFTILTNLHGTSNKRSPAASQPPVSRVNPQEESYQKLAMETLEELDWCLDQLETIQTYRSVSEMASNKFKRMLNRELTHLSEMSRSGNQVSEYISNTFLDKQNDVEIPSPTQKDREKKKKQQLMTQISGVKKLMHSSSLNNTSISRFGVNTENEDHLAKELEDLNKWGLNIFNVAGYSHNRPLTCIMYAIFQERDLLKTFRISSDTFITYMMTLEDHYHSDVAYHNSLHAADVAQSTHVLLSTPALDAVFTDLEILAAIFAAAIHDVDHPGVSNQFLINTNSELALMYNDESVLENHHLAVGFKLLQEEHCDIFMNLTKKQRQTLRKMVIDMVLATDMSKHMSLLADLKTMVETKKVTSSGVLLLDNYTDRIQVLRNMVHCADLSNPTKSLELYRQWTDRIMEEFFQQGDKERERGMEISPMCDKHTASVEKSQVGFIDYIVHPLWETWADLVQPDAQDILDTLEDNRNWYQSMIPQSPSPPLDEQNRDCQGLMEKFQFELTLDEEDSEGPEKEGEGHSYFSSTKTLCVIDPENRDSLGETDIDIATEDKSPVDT
Method in brief: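 Cell-based read-out of cAMP via a modified cyclic nucleotide-gated channel and membrane potential dye (535/590 nm) in HEK293 cells expressing PDE4 endogenously. Compounds tested up to 22.9 uM final; 100 uM RO 20-1724 reference.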

[8] = qHTS Assay for Identification of Small Molecule Agonists for Hypoxia Response Element Signaling Pathway (AID 914; active = well fitted activation curve with a large enough effect in the signal ratio, with a control signal flat, not every such curve was filed as active; the % refers to the signal ratio; note: % of control where 0% means no effect); conditions: ME-180 (cervical carcinoma) HRE-bla reporter, beta-lactamase ratio, CoCl2, 17 h; activation: hits give high values
Method in brief: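 A beta-lactamase reporter under hypoxia response element control in ME-180 cells served as the system. Compound titrations plus EC50 CoCl2 ran 17 h at 37 degrees Celsius; AC50 values were fitted from %Activity.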

[9] = molecular target: Guanine nucleotide-binding protein G(i) subunit alpha-1 (Homo sapiens) (UniProt P63096); test: qHTS Assay for Inhibitors of RGS12 GoLoco Motif Activity (Green Fluorophore) (AID 879);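 note: 0% = labeled peptide with Gαi1 and full inhibition = labeled peptide alone without protein; negative values mean loss of peptide binding seen as reduced polarization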
Chain of Guanine nucleotide-binding protein G(i) subunit alpha-1 (Homo sapiens) (P63096 whole entry, looked up): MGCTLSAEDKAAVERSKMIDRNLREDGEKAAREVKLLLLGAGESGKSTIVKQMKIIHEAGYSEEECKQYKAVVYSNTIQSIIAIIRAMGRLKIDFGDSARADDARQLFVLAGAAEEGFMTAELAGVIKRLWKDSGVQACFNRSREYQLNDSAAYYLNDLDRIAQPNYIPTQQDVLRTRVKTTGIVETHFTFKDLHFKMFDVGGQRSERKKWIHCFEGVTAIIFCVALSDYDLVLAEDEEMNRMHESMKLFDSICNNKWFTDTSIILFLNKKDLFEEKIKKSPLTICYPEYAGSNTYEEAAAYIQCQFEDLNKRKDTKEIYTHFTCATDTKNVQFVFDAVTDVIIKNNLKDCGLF
Method in brief: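 Fluorescence polarization assay: 50 nM Gαi1 with 10 nM FITC-labeled RGS12 GoLoco peptide in 10 mM Tris pH 7.5, 150 mM NaCl, 0.1 mM GDP, 0.05% NP40, 10 min at room temperature with compound.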

[10] = molecular target: Pyruvate kinase (Leishmania mexicana) (UniProt Q27686); test: qHTS Validation Assay for Inhibitors of Leishmania Mexicana Pyruvate Kinase (AID 945);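 note: 0% = DMSO only neutral control wells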
Chain of Pyruvate kinase (Leishmania mexicana) (Q27686 2-499 E452W): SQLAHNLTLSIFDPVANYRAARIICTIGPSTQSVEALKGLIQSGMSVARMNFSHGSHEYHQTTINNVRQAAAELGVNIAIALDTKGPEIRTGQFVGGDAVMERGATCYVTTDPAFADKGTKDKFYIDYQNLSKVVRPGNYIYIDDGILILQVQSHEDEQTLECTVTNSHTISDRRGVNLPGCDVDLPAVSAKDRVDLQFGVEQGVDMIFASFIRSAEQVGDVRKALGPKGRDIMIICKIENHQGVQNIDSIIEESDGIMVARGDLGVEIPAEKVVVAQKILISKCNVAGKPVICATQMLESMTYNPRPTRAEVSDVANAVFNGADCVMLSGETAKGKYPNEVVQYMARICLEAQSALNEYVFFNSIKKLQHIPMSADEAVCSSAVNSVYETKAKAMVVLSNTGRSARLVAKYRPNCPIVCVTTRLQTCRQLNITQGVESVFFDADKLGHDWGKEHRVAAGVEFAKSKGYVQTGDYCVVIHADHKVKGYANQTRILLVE
Method in brief: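 Compounds are tested as eight-point concentration series. Reactions contain 0.2 nM LmPYK E451W, 0.5 mM PEP, 0.1 mM ADP, 7 mM MgCl2 and 50 mM KCl at pH 7.2, run 1 h at room temperature, then read by PKLight luminescence.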

[11] = molecular target: Pyruvate kinase PKM (Homo sapiens) (UniProt P14618); test: qHTS Assay for Activators of Human Muscle Pyruvate Kinase (AID 954; active = well fitted curve in the direction sought with a large enough effect, not every such curve was filed as active;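 note: 0% = uninhibited enzyme and -100% = no enzyme or full thiadiazolimine inhibition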)
Chain of Pyruvate kinase PKM (Homo sapiens) (P14618 whole entry, looked up): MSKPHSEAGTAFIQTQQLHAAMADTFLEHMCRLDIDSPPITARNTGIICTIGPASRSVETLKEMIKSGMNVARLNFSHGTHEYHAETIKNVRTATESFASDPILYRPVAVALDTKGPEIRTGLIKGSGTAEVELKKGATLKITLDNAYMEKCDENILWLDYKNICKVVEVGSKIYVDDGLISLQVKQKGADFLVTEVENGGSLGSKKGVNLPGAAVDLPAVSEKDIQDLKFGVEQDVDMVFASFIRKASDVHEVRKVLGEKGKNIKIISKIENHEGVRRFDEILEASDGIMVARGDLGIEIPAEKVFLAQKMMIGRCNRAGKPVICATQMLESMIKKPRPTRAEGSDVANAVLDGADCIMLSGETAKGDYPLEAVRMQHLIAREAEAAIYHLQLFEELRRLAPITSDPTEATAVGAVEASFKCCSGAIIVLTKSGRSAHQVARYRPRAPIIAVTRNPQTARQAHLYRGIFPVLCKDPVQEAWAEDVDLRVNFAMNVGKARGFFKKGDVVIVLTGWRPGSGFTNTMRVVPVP
Method in brief: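 Human PKM2 activity is measured as ATP generation, detected by luciferase-coupled luminescence. The enzyme (0.1 nM) acts on 0.5 mM PEP and 0.1 mM ADP for 1 h at ambient temperature; data are normalized to uninhibited and full-inhibition wells.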

[12] = molecular target: Alpha-galactosidase A (Homo sapiens) (UniProt P06280); test: Counterscreen for Glucocerebrosidase Inhibitors: qHTS Assay for Human alpha-Galactosidase at pH 4.5 (AID 992); note: 0% is about no effect
Chain of Alpha-galactosidase A (Homo sapiens) (P06280 whole entry, looked up): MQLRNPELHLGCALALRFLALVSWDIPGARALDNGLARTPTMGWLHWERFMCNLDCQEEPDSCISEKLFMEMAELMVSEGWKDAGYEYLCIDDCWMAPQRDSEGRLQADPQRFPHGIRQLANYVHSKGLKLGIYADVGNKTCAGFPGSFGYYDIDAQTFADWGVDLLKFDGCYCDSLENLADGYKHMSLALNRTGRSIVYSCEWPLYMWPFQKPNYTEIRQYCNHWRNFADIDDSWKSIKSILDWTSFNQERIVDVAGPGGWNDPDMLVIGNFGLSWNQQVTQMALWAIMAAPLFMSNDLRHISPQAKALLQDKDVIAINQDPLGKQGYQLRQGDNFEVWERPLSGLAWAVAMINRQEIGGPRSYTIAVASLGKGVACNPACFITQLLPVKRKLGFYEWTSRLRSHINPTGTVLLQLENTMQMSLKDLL
Method in brief: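 Quantitative HTS: compounds tested from 0.7 nM up to 77 uM against 2 nM enzyme with 80 uM 4-MU alpha-D-galactopyranoside. The 20 min room-temperature reaction is stopped with 1M NaOH/1M glycine, pH 10.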

[13] = molecular target: alpha-glucosidase (Oryza sativa, rice) (UniProt Q653V4); test: Counterscreen for Glucocerebrosidase Inhibitors: qHTS Assay for Rice alpha-Glucosidase at pH 5.0 (AID 997);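 note: 0% = full activity with enzyme and -100% = basal without enzyme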
Method in brief: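 Rice alpha-glucosidase (4 nM final) with 400 uM 4-methylumbelliferyl-alpha-D-glucopyranoside in citrate buffer pH 5.0, 20 min at room temperature, stopped at pH 10; fluorescence 365/440 nm, compounds 0.7 nM–77 uM, AC50 from Hill fits.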

[14] = molecular target: Cytochrome P450 3A4 (Homo sapiens) (UniProt P08684); test: qHTS Assay for Activators of Cytochrome P450 3A4 (AID 885); note: nearly all actives have a fitted effect of over 65% in size; note: potency is the fitted concentration of half-maximal effect
Chain of Cytochrome P450 3A4 (Homo sapiens) (P08684 whole entry, looked up): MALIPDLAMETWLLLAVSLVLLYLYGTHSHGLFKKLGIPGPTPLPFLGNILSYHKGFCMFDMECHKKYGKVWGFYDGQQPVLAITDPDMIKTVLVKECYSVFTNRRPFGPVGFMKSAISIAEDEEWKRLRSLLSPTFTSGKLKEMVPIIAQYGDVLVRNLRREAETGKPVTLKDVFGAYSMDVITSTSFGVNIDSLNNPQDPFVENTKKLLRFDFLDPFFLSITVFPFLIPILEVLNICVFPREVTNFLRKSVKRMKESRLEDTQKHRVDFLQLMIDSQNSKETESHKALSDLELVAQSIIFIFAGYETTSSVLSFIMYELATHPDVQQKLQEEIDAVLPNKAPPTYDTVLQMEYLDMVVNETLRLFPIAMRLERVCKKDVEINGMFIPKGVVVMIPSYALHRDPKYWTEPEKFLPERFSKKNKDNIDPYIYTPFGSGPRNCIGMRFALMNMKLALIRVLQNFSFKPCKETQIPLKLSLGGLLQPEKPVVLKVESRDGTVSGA
Method in brief: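 Signal was normalized against complete inhibition by 57 uM ketoconazole. The reaction used 20nM CYP3A4 with 25uM Luciferin-PPXE, 10-min compound preincubation and a 60-min NADPH-supported step at RT.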

[15] = molecular target: Cytochrome P450 2D6 (Homo sapiens) (UniProt P10635); test: qHTS Assay for Inhibitors and Substrates of Cytochrome P450 2D6 (AID 891); note: nearly all actives have a fitted effect of over 60% in size; note: potency is the fitted concentration of half-maximal effect
Chain of Cytochrome P450 2D6 (Homo sapiens) (P10635 whole entry, looked up): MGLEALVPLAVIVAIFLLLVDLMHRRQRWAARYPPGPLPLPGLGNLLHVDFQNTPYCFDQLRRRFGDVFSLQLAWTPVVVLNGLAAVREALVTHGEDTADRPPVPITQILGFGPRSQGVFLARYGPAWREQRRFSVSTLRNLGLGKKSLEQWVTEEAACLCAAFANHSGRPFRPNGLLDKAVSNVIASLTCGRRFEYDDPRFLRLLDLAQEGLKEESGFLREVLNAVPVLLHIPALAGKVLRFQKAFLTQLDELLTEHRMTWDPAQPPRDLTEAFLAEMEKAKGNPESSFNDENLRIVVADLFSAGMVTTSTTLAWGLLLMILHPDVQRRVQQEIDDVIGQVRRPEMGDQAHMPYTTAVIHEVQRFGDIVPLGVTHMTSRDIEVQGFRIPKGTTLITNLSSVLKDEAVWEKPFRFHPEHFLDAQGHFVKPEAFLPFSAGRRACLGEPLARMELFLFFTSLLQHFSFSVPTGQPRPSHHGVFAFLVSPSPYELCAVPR
Method in brief: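 Human CYP2D6 (5 nM) with 30 uM Luciferin-ME EGE (at Km) in 100 mM KPO4, compound preincubated 10 min, then NADPH regeneration system for 60 min at room temperature. Luciferin read by luminescence; normalized to 1.43 uM quinidine.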

[16] = molecular target: Ubiquitin carboxyl-terminal hydrolase 1 (Homo sapiens) (UniProt O94782); test: Inhibitors of USP1/UAF1: Pilot qHTS (AID 504865); note: potency is the fitted concentration of half-maximal effect; nearly all actives have a fitted effect of over 35% in size
Method in brief: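 Kinetic fluorescence assay: 1nM USP1/UAF1, 15 min compound preincubation, then 150nM Ub-Rho; 480/540 nm.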

[17] = molecular target: Cytochrome P450 2C19 (Homo sapiens) (UniProt P33261); test: qHTS Assay for Inhibitors and Substrates of Cytochrome P450 2C19 (AID 899); note: nearly all actives have a fitted effect of over 60% in size
Method in brief: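 Human CYP2C19 (5nM) with Luciferin-H EGE at 10uM (its KM) in 50mM KPO4 was preincubated with compound for 10 min at 37C. NADPH regeneration started a 60 min 37C reaction. Luciferin was read by luminescence, normalized to 57uM ketoconazole.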

[18] = qHTS Assay for Identification of Small Molecule Agonists for Thrombopoietin (TPO) Signaling Pathway (AID 917); note: % is set by controls: 0 for no effect and ±100 for the full control effect
Method in brief: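 We measured Glycoprotein IIb promoter–luciferase output in IL-3-starved Ba/F3 murine cells expressing the human TPO receptor after 24 hrs at 37 C with compounds and 26 pM TPO.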

[19] = molecular target: Cytochrome P450 3A4 (Homo sapiens) (UniProt P08684); test: qHTS Assay for Inhibitors and Substrates of Cytochrome P450 3A4 (AID 884); note: % is set by controls: 0 for no effect and ±100 for the full control effect; nearly all actives have a fitted effect of over 50% in size
Method in brief: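 20 nM human CYP3A4 with 25 uM Luciferin-PPXE (at KM) in 200 mM KPO4, preincubated 10 min with compound; NADPH regeneration started a 60 min RT reaction. Luciferin detected by luminescence, normalized to 57 uM ketoconazole as full inhibition.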

[20] = molecular target: Muscarinic acetylcholine receptor M1 (Rattus norvegicus) (UniProt P08482); test: qHTS Assay for Antagonists of Acetylcholine Muscarinic M1 Receptor: Kinetic Measurement of Intracellular Calcium Response (AID 943); note: potency is the fitted concentration of half-maximal effect; nearly all actives have a fitted effect of over 75% in size
Method in brief: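 CHO cells expressing rat M1 receptor, Fluo-4 loaded, preincubated 10 min with compound, then stimulated with EC80 carbachol (100 nM final). Kinetic calcium fluorescence over 4 min; response taken as peak over basal signal.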

[21] = molecular target: Muscarinic acetylcholine receptor M1 (Rattus norvegicus) (UniProt P08482); test: qHTS Assay for Antagonists of Acetylcholine Muscarinic M1 Receptor: Measurement of IP-One Response (AID 944); note: potency is the fitted concentration of half-maximal effect; nearly all actives have a fitted effect of over 75% in size
Method in brief: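 CHO cells stably expressing rat M1, pretreated 10 min with compound, then stimulated 30 min with carbachol at EC80 (200 nM) in LiCl-containing buffer pH 7.4; IP1 accumulation read by HTRF competition (665/620 nm).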

[22] = Confirmation and Secondary Assay for Modulators of Hemoglobin Beta Chain Splicing at IVS2 705 locus (AID 930);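 note: HeLa cells stably expressing the EGFP-705 splicing reporter; GFP fluorescence per well restored by corrected splicing of the IVS2-705 intron in EGFP; % of control where 0% means no effect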
Method in brief: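 Fluorescence gain (488 nm laser, 500-520 nm PMT) reflects restored correct splicing of a mutant IVS2-705 intron inside EGFP in stably transfected HeLa cells after 2-day compound treatment.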

Cc1cc(-c2cc(C)c(O)c(C(C)(C)C)c2)cc(C(C)(C)C)c1O
inactive: activity change, negative = inhibition [1] -0.717% [at 7.69 µM] | activity, negative = inhibition [3] 14.1% [at 7.69 µM] | Potency [4] > 46 µM | Potency [5] > 9.22 µM | activity change, negative = inhibition [6] -3.71% [at 11.4 µM] | Potency [7] | activation [8] -9.94%
active: Potency [2] 0.631 µM

Clc1ccc(C(c2ccc(Cl)cc2)n2cc[n+](C[C@@H](OCc3ccc(Cl)cc3Cl)c3ccc(Cl)cc3Cl)c2)cc1
active: Potency [2] 31.6 µM
inactive: activity change, negative = inhibition [1] -7.48% [at 38 µM] | Potency [4] > 46 µM | Potency [5] > 46 µM | Potency [6] | Potency [7] | outcome [9] | Potency [10] | outcome [11] | outcome [12] | outcome [13]

COc1cccc2c1C(=O)c1c(O)c3c(c(O)c1C2=O)C[C@](O)(C(C)=O)C[C@H]3O[C@@H]1C[C@H](N)[C@H](O)[C@H](C)O1
inactive: Potency [2] | Potency [4] > 20.6 µM | Potency [5] > 20.6 µM | Potency [7] | Potency [14] | Potency [15]
active: activity change, negative = inhibition [1] -116% | Potency [16] 31.6 µM

COc1cc2nc(N3CCN(C(=O)[C@H]4COc5ccccc5O4)CC3)nc(N)c2cc1OC
inactive: activity change, negative = inhibition [1] -28.6% [at 38 µM] | Potency [2] | activity, negative = inhibition [3] -8.72% [at 38 µM] | Potency [6] | outcome [9] | outcome [17] | Potency [18] | Potency [10] | outcome [11] | outcome [12] | outcome [13]

CCCN(CCc1ccccc1)[C@H]1CCc2c(O)cccc2C1
active: Potency [2] 12.6 µM | Potency [14] 12.6 µM | Potency [15] 0.501 µM | Potency [20] 0.501 µM | Potency [21] 2.82 µM
inactive: activity change, negative = inhibition [1] 9.86% [at 38 µM] | activity, negative = inhibition [3] -8.8% [at 38 µM] | Potency [4] > 46 µM | Potency [5] > 46 µM | Potency [6] | outcome [9] | Potency [19] | Potency [10] | outcome [11] | outcome [12] | outcome [13]

COCCNc1nc(-c2ccc(N(C)C)cc2)nc2ccccc12
inactive: activity change, negative = inhibition [1] 26.5% [at 7.69 µM] | activity, negative = inhibition [3] 4.49% [at 7.69 µM] | Potency [4] > 46 µM | Potency [5] > 46 µM | Potency [6] | Potency [14] | Potency [22]
active: Potency [2] 0.631 µM
